The values below come from PubChem BioAssay AID2057 (The Scripps Research Institute Molecular Screening Center, 2009).

The campaign covered roughly 320,000 compounds. About 2,100 (0.66%) were called active. The sample holds actives, similar compounds and a random draw of the others, so the mix is not that of the screen. Values without a mark were called inactive.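 How the source made its calls: active means inhibition above the mean inhibition of all tested compounds plus 3 SD, set per campaign (cut at about 40% in these data); inactive means the rest.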

The target in the assay is Induced myeloid leukemia cell differentiation protein Mcl-1 (Homo sapiens) (UniProt Q07820). Briefly: inhibitors of MCL1 binding to BIM-BH3, primary screen, biochemical, fluorescence polarization (AID 2057).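 Further: 0% = DMSO wells and 100% = unlabeled Bim-BH3 peptide control; higher means more loss of mP so more displacement of Bim peptide.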 To be noted: GST-MCL1 / FITC-Bim-BH3 fluorescence polarization; at 10.9 µM; active compounds read high. Background: In fluorescence polarisation assays a small probe gives low polarisation when free and higher when bound to something large.
Sequence of Induced myeloid leukemia cell differentiation protein Mcl-1 (Homo sapiens) (Q07820 whole entry, looked up): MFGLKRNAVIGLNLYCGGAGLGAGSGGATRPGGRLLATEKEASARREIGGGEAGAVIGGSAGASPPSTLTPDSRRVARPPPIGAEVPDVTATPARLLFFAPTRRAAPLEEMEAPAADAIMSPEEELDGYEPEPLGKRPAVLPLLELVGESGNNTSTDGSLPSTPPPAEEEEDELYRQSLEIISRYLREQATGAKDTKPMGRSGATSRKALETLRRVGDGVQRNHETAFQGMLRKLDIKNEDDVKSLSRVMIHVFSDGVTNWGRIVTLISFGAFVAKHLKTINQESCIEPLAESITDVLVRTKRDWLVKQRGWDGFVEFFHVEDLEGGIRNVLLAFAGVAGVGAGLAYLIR
Usually inhibition stands for the change of the read-out against control, counted positive when it falls. As to `Oc1[nH]c2ccc(Br)cc2c1N=Nc1nn[nH]n1`, the inhibition was 6.9%.

For `O=C(NCCSCc1ccccc1)c1ccc(Cl)c(S(=O)(=O)N2CCOCC2)c1`, the inhibition was 1.14%.

`C=CCn1c(SCc2csc(C)n2)nc2scc(-c3ccc(C)o3)c2c1=O`: the inhibition was -8.6%.

For the compound `Cc1ccc(-c2nc(SCC(=O)Nc3ccccc3OC(F)F)c3c(C)c(C(=O)O)sc3n2)cc1`, the inhibition was 54.1% (active).

Consider `CCOC(=O)C(CC)/C(C)=N\NC(=O)c1cccc(C)c1` (stereo not given), for which the inhibition is -4.82%.

`CC12CCC(C(=O)N(NC(=O)c3ccccc3O)C1=O)C2(C)C` (stereo not given): the inhibition is 42.7% (active).

Turning to `CCOC(=O)N1CCN(Cc2nnc(-c3ccccc3Cl)o2)CC1`, the inhibition was 2.02%.

For `Cc1ccc(/C=C(\C#N)C(=O)Nc2cccc3ncccc23)o1`, the inhibition is 138% (active).

Regarding `Cc1nc(-c2ccc(F)cc2)c(CC(=O)N2CCN(S(=O)(=O)c3ccc(F)cc3)CC2)s1`, the inhibition is -0.35%.

Consider `CC1=C(C(=O)OC(C)(C)C)C(c2ccc(Br)cc2)NC(=O)N1CCCC(=O)O` (stereo not given), for which the inhibition was 2.27%.

Take `Cc1cc(C)c(/C=C2\C(=O)Nc3ccccc32)[nH]1`: the inhibition was 180% (active).

For the compound `Cc1cc(C)c[n+](-c2nc3ccccc3nc2[N-]S(=O)(=O)c2cccs2)c1`, the inhibition was 3.38%.

For the compound `CS(=O)(=O)N1CCc2nc(-c3ccccc3)sc2C1`, the inhibition is 7.75%.

Turning to `Cc1ccc(Cc2cnc(NC(=O)/C(C#N)=C/c3ccc(-c4cccc([N+](=O)[O-])c4)o3)s2)cc1`, the inhibition was -0.71%.

`Clc1ccccc1CSc1nnc(-c2ccco2)c(-c2ccco2)n1`: the inhibition was 79.9% (active).

For the compound `Cc1cc(C)n2nc(C(=O)Oc3ccc4c(c3)OCO4)nc2n1`, the inhibition is 3.36%.

Take `O=C(O)c1ccccc1N=N/C(=N/Nc1cc(S(=O)(=O)O)ccc1O)c1ccccc1`: the inhibition was 62% (active).

As for `O=C(COC(=O)c1cccc(Br)c1)Nc1cccc2c1C(=O)c1ccccc1C2=O`, the inhibition is -1.24%.

Regarding `COc1ccccc1-c1oc2ccccc2c1C#CCCCCO`, the inhibition is -3.18%.

With `COc1ccc(SCCN2CCN(CC(C)C)CCC2=O)cc1`, the inhibition is -4.27%.

Regarding `O=C(CSc1ccccc1)Nc1cccc(S(=O)(=O)N2CCCCC2)c1`, the inhibition was -3.17%.

Turning to `O=C(O)c1cc(S(=O)(=O)N2CCCCCC2)c(Cl)cc1Cl`, the inhibition was 4.06%.

Take `Cc1c(C)c2ccc(OCC(=O)N3CCC(C(=O)O)CC3)c(C)c2oc1=O`: the inhibition was -1.79%.

Turning to `CC(Oc1ccccc1)C(=O)Nc1c2c(nn1-c1ccccc1)CS(=O)C2` (stereo not given), the inhibition was 3.14%.

Consider `CSc1ccccc1NC(=O)c1cnc2sc(C)cn2c1=O`, for which the inhibition was 3.46%.
